# From PubChem BioAssay AID588520 (NMMLSC, 2011)
# In all, about 1,700 compounds went through this assay and about 65 (4%) were called active. The list is a sample of the results. Values without a mark were called inactive. No stated cut-off is given here; in the data, active means Nile Red retention ratio vs DMSO above about 190%; inactive means the rest.
# Tested on: Candida albicans drug resistance protein 2 (Cdr2) efflux pump, expressed in S. cerevisiae
# Assay: inhibitors of Candida albicans Cdr2 efflux pump, confirmation, S. cerevisiae AD/CaCDR2, flow cytometry, cherry pick 1, singleplex (AID 588520);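 further: higher ratio means more blocking of Cdr2 efflux of the dye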
# Details: at 10 µM, hits give high values
row,Structure (SMILES),Nile Red retention ratio vs DMSO
1,CN1CCN(S(=O)(=O)c2ccc(NC(=S)NC(=O)C3CC3)cc2)CC1,103%
2,Cc1ccc(OCc2cc(C(=O)N(C)CCc3ccccc3)no2)cc1C,97.7%
3,Cc1cc(C)cc(NC(=O)C(OC(=O)c2ccc(O)cc2)c2ccccc2)c1 (centres undefined),101%
4,CN(C)S(=O)(=O)c1cc(C(=O)Nc2ccn(C)n2)c(Cl)cc1Cl,99.3%
5,Cc1nn(C)cc1N1C(=O)c2cccc3c(N)ccc(c23)C1=O,106%
6,O=C(Nc1ccc(NC(=O)c2cccs2)cc1)c1ccc2ccccc2c1,108%
7,O=C(Cc1ccccc1)NCC1OCCc2ccccc21 (centres undefined),117%
8,O=C(CCCCCn1c(=O)[nH]c2ccccc2c1=O)NCCc1c[nH]c2ccccc12,96.3%
9,Cc1ccc(N=C2NC(=O)/C(=C/C=C/c3ccco3)S2)cc1C,114%
10,O=C(/C=C/c1c(Cl)cccc1Cl)NCc1ccccc1,102%
11,COc1ccc(C(=O)C2CCCN(Cc3cccn3-c3ccccn3)C2)c(C)c1 (centres undefined),98.5%
12,Cc1cc(C(=O)Nc2ccc(C)c(S(=O)(=O)N3CCOCC3)c2)c2ccccc2n1,83.1%
13,Cc1csc(NC(=O)c2ccc(-c3ccc(Cl)cc3Cl)o2)n1,104%
14,C=CCC[C@@H](Cc1ccc(F)cc1)C(=O)OC[C@H](Cc1c[nH]c2ccccc12)NC(=O)[C@@H](CC=C)CC(=O)N(CCO)Cc1ccccc1,123%
15,COc1ccc(-c2sc3ccccc3c2-c2ccc(OCCN3CCOCC3)cc2)cc1,101%
16,COc1ccccc1NC(=O)C1CCCN1S(=O)(=O)c1ccc(Cl)cc1 (centres undefined),99.7%
17,O=C(CSc1nnc(-c2cccnc2)n1Cc1ccco1)c1ccc(Cl)c(Cl)c1,107%
18,COc1ccc(S(=O)(=O)N2CCOC2CNC(=O)C(=O)NCc2ccc(F)cc2)cc1 (centres undefined),114%
19,Cc1ccc(Cn2c(C)nc3c(c2=O)c2nc4ccccc4nc2n3Cc2ccco2)cc1,104%
20,C[n+]1ccc(/C=C/c2c[nH]c3ccccc23)cc1,140%
21,CCCCCC(=O)Nc1ccc(C(=O)N/N=C/c2ccc([N+](=O)[O-])cc2)cc1,105%
22,COc1ccc(C(=O)NC2CC(C)(C)Cc3c2cnn3-c2ccccc2)c(OC)c1 (centres undefined),100%
23,NNC(=O)COc1ccc(C2SCCS2)cc1,98.5%
24,COc1ccc(NC(=S)N2CCc3cc(OC)c(OC)cc3C2)cc1,99.3%
25,Cc1ccc(/C=C(\C#N)C(=O)Nc2cccc3ncccc23)o1,93%

row,Structure (SMILES),Nile Red retention ratio vs DMSO
1,CCc1ccc(NC(=O)Cn2ncn3c(cc4ccccc43)c2=O)cc1,101%
2,CCOC(=O)c1c(NC(=S)NC(=O)c2ccco2)sc2c1CCCC2,95.4%
3,CC(/C=C/c1ccccc1)=N\NC(=O)C1CC1(C)c1ccccc1 (centres undefined),94%
4,O=C(Cc1ccc(Br)cc1)N1CCN(c2ccccn2)CC1,85.2%
5,CSCCC(NS(=O)(=O)c1ccc(C)cc1)C(=O)N1CCCC1 (centres undefined),89.3%
6,Cc1ccc2c(c1)NC(=O)[C@@]1(C)[C@@H](c3ccccc3)[C@H]3COc4ccc(Cl)cc4[C@@H]3N1C2=O,102%
7,CCOc1ccc2nc(Cl)c(C3CC(c4ccccc4)=NN3C(=O)c3cccs3)cc2c1 (centres undefined),131%
8,C/C(N)=C(/C#N)C(=O)COC(=O)c1cc(-c2cccc(Br)c2)nc2ccccc12,110%
9,COc1ccccc1CSc1ncc(-c2ccc([N+](=O)[O-])cc2)[nH]1,87.5%
10,CSCCC(NC(=O)COc1ccccc1)C(=O)OCCOc1ccc(Br)cc1 (centres undefined),91.4%
11,CN=C(c1ccccc1)c1c(C)cccc1C,107%
12,Cc1ccc(Cn2nnc3c(=O)[nH]c(C4CCN(S(=O)(=O)/C=C/c5ccccc5)CC4)nc32)cc1,93%
13,CCOc1ccccc1/C=c1\sc2nc(-c3ccco3)nn2c1=O,116%
14,CCOc1ccc(/C=C2\SC(=S)N(NC(=O)c3ccncc3)C2=O)cc1OC,105%
15,COc1ccccc1/C=C/C=N/n1c(-c2ccc(Cl)cc2Cl)n[nH]c1=S,119%
16,O=C(OCc1ccc(-c2ccccc2)cc1)c1cccc(O)c1,108%
17,O=C(Cn1c(COc2ccccc2)nc2ccccc21)Nc1cc(Cl)c(Cl)cc1Cl,110%
18,COc1ccc(C(=O)NC(=S)Nc2ccc(N3CCCC3)cc2)cc1OC,95.1%
19,CCCCOc1ccc(C(=O)NCC(=O)OCC(=O)c2c(N)n(C)c(=O)n(C)c2=O)cc1,103%
20,Cc1nn(C)cc1C(=O)Nc1ccccc1Br,104%
21,CCCCCCCCCCCCCCCC(=O)OC/C=C(C)/C=C/C=C(C)/C=C/C1=C(C)CCCC1(C)C,123%
22,COc1cccc(NC(=O)CN(C)C(=O)/C=C/c2cc(OC)ccc2OC)c1,97.5%
23,COc1ccc(/C=C(\C#N)c2c[nH]c3ccccc23)cc1,98.5%
24,O=C(CN1C(=O)C2C3CCC(C3)C2C1=O)Oc1ccc2ccccc2c1 (centres undefined),105%
25,COc1ccc(C(=O)NC2CCCc3c2cnn3-c2cccc(C)c2C)c(OC)n1 (centres undefined),93.2%

row,Structure (SMILES),Nile Red retention ratio vs DMSO
1,CC(C)C(=O)N1CCC2(CC1)Oc1ccc(F)cc1C(=O)C21CC(c2ccccc2)=NO1 (centres undefined),102%
2,O=S(=O)(c1ccccc1)N1CCc2ccccc21,83.1%
3,CC(/C=N/NC(=O)c1cc(-c2ccc3ccccc3c2)n[nH]1)=C\c1ccco1,95.4%
4,CCOc1ccc(C2/C(=C(/O)c3ccc4c(c3)CC(C)O4)C(=O)C(=O)N2CCCn2ccnc2)cc1 (centres undefined),94.1%
5,Cc1nc2c(C(=O)NCc3ccc4c(c3)OCO4)c[nH]n2c(=O)c1Cc1ccccc1F,108%
6,CCn1c(/C=C/c2ccc([N+](=O)[O-])o2)nc2ccccc2c1=O,212% (active)
7,Cc1c(CCOC(=O)CC23CC4CC(CC(C)(C4)C2)C3)sc[n+]1Cc1ccc([N+](=O)[O-])cc1,821% (active)
8,CCOC(=O)CNC(=O)CSc1nnnn1-c1cc(C)ccc1C,102%
9,CCCc1nc(N2CCN(C)CC2)c2sc(=S)n(-c3ccccc3)c2n1,99.6%
10,Cc1cccc(NC(=O)COc2ccccc2C)n1,95.6%
11,Cc1oc2cc3oc(=O)ccc3cc2c1C,107%
12,O=C(NCc1ccccc1)C(=O)NCC1OCCN1S(=O)(=O)c1ccc(Br)cc1 (centres undefined),84.8%
13,O=C1NC(=O)C2C1C(c1ccc([N+](=O)[O-])cc1)=NN2Cc1ccccc1 (centres undefined),112%
14,CCNc1c(NS(=O)(=O)c2ccc(C3CCCCC3)cc2)c(=O)oc2ccccc12,98.7%
15,CC[n+]1cc(C)ccc1/C=C/c1ccc(N(C)C)cc1,118%
16,Cc1cc(/C=N/NC(=O)CC2(C)OCCO2)c(C)n1-c1ccc(Cl)c(Cl)c1,101%
17,O=C(CNC(=O)c1ccc(-c2ccccc2)cc1)OCc1ccc(Cl)cc1,120%
18,Cc1ccc2[nH]c3c(=O)n(CC(=O)NCCc4ccc(Cl)cc4)ncc3c2c1,137%
19,COc1ccc2[nH]c3c(C)c4cc[n+](C)cc4c(C)c3c2c1,97.2%
20,CC1CCc2c(sc(NC(=O)c3ccc(Cn4cc(Br)cn4)o3)c2C(N)=O)C1 (centres undefined),108%
21,CCCc1nnc(SCC(=O)Nc2ccc(C(=O)OCC)cc2)o1,133%
22,CC12CCC(C(=O)N(c3cccc(Cl)c3)C1=O)C2(C)C (centres undefined),110%
23,CCCCN1C(=O)/C(=C/C=C2/C=Cc3ccccc3N2CC)SC1=S,108%
24,CCNC(=O)c1c(O)c2cccc3c2n(c1=O)CC3,107%
